Bioassay records (PubChem)
An excerpt weighted towards active compounds, which were near 1.6% of everything screened.
KCNQ2 inh: blocks the rat KCNQ2 potassium channel; CHO-K1 KCNQ2, FluxOR thallium flux, 20 min; active compounds read low; O88943; 310,000 compounds, 1.1% hits; B-score at 10 µM;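 active means fluorescence ratio B-score at most minus 3 library SDs, with starting brightness B-score within 2 library SDs, cut at about -5.5 in these data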
Target sequence (O88943 whole entry, looked up): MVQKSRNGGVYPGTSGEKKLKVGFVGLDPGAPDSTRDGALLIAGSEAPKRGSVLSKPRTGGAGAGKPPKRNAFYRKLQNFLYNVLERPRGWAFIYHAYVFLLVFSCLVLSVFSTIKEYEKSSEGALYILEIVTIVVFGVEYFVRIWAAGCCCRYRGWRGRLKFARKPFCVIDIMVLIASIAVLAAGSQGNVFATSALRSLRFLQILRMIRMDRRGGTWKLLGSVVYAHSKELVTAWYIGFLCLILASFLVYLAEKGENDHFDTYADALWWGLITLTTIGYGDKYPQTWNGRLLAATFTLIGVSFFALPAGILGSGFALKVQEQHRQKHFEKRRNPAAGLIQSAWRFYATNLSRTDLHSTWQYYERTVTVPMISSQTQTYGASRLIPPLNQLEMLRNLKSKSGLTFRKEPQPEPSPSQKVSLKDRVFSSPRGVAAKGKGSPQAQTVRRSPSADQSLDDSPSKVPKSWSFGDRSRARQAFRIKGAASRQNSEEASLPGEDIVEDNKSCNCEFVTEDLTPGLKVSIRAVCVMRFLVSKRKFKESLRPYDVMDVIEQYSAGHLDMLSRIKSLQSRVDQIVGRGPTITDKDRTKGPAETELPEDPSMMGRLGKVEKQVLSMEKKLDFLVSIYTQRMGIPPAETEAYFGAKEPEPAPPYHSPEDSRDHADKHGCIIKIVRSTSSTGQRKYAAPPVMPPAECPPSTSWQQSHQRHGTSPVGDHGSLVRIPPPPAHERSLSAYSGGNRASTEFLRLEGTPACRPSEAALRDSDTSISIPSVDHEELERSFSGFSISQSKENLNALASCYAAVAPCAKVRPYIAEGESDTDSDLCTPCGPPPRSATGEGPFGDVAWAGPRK
KCNQ2 pot: KCNQ2 (rat) channel potentiation; CHO-K1 KCNQ2, FluxOR thallium flux fluorescence; active compounds read high; B-score at 10 µM; 310,000 compounds, 0.54% hits; AID 2239;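 active means fluorescence ratio B-score at least 3 SD of library B-scores, with initial fluorescence B-score within 3 of them, cut at about 5.3 in these data; same plate scores as AID 2156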;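 further: B-score of peak minus minimum over baseline fluorescence ratio after K+ and Tl+ stimulus; positive B-score means potentiation of KCNQ2 with more thallium influx and brighter signal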
Each line names hits and unclear results; the compound was inactive in the other large screens.

Cc1ccc(-c2cc(-c3ccc(C)o3)nc(N)c2C#N)cc1	none (no result: KCNQ2 pot)
Cc1ccc(-c2cc(-c3ccc(Cl)cc3)c(C#N)c(N)n2)o1	KCNQ2 inh -6.8
N#CC1=C(N)Oc2n[nH]c(-c3cccnc3)c2C1c1ccc([N+](=O)[O-])o1 (stereo not drawn)	none
CC(c1nnnn1C(C)(C)C)N(Cc1cccnc1)Cc1ccccc1Cl (stereo not drawn)	none (no result: KCNQ2 pot)
CN1C(=O)CSC1=NC12CC3CC(CC(C3)C1)C2	none (no result: KCNQ2 pot)
COc1ccc([C@@H]2COc3c(ccc4c3C=CC(C)(C)O4)C2)c(OC)c1	KCNQ2 inh -6.3
COc1ccc(CC2(C)OC(c3ccc([N+](=O)[O-])cc3)=NN2C(C)=O)cc1 (stereo not drawn)	KCNQ2 inh -6.2
CCOc1ccc(-n2c(=S)sc3c(=O)n(-c4ccc(F)cc4)c(SCC(=O)O)nc32)cc1	none
O=C(Nc1nc(-c2ccccc2)cs1)C1CCCCN1S(=O)(=O)c1ccccc1 (stereo not drawn)	none (no result: KCNQ2 pot)
CCCCC(=Nc1ccccc1OC)C1=C(O)CC(c2ccccc2)CC1=O (stereo not drawn)	KCNQ2 inh -6.5
CCN1CCSc2ccc(C(=O)NCc3ccccc3Br)cc21	KCNQ2 inh -6.1
COc1cccc(CNC(=O)CSc2nc(=O)n(Cc3ccncc3)c3c2CCC3)c1	none (no result: KCNQ2 pot)
CCOC(=O)N1CCN(C(=O)c2cc(COc3cccc(C(F)(F)F)c3)on2)CC1	none
CCOC(=O)c1cc2c(=O)c3ccccc3oc2nc1C	none
CN1C(=O)C(c2ccccc2[N+](=O)[O-])C(=O)c2ccccc21 (stereo not drawn)	none
CCOC(=O)CCNC(=O)Nc1cc2nc(C)n(Cc3cccc(Cl)c3)c2nc1C	none (no result: KCNQ2 pot)
O=C(/C=C/c1cccnc1)c1ccccc1O	KCNQ2 inh -5.9
O=C(Nc1ccccc1N1CCCC1)c1cc(Cl)ccc1Cl	KCNQ2 inh -5.7
Cc1ccc(CNC(=O)CN(C(=O)N2CCN(C)CC2)S(=O)(=O)c2ccc(C)cc2)cc1	none (no result: KCNQ2 pot)
COc1ccccc1OCCNC(=O)CNC(=O)c1ccc2c(c1)OCO2	none
COc1ccc(-c2cc(C(=O)NCC(c3ccccc3)N(C)C)c3ccccc3n2)cc1OC (stereo not drawn)	none (no result: KCNQ2 pot)
CCOC(=O)C1=C(C)N(C)C(=O)NC1c1cccc2ccccc12 (stereo not drawn)	none
COc1ccccc1C(=O)NCCSCc1ccccc1Cl	KCNQ2 inh -6.4
COc1cc2c(cc1OC)C(c1ccc(-c3ccccc3Cl)o1)=NCC2	KCNQ2 inh -8.3
CC(C)(C)OC(=O)[C@H]1[C@H](c2ccc([N+](=O)[O-])cc2)C2(C(=O)c3ccccc3C2=O)C2c3ccccc3C=NN21 (stereo partly drawn)	KCNQ2 inh -6.1
CC(Sc1nnc2ccccn12)C(=O)NCc1ccc2c(c1)OCO2 (stereo not drawn)	none (no result: KCNQ2 pot)
O=C(Nc1ccccc1N1CCCC1)c1ccccc1Cl	KCNQ2 inh -6.1
Cc1ccccc1/C(N)=N/OC(=O)N1c2ccccc2Sc2ccccc21	KCNQ2 inh -5.8
O=C(NC1CCCC1)c1cc2nc(-c3ccccc3)cc(-c3ccccc3)n2n1	none (no result: KCNQ2 pot)
Cc1nn(C(C)(C)C)c(OC(=O)C2CCCC2)c1S(=O)(=O)c1ccccc1	KCNQ2 inh -6
c1ccc(-c2c(-c3ccccc3)n(Cc3ccco3)c3ncnc(NCCCn4ccnc4)c23)cc1	KCNQ2 inh -10.7
O=C(COc1cc(O)c2c(=O)cc(-c3ccccc3)oc2c1)c1ccccc1	KCNQ2 inh -5.9
Cc1cccc(C(=O)Nc2ccc(O)c3c(=O)cc(-c4ccccc4Cl)oc23)c1	none (no result: KCNQ2 pot)
CC(=O)Nc1c(-c2ccccc2)nc2ccc(Cl)cn12	none (no result: KCNQ2 pot)
O=c1c2oc3ccccc3c2ncn1Cc1ccc(Cl)cc1	none (no result: KCNQ2 pot)
Cc1nn(-c2ccccc2)c2c1C(c1ccc([N+](=O)[O-])cc1)N1C(=N2)C(=O)Nc2ccccc21 (stereo not drawn)	none
O=C(CNCc1ccccc1)Nc1cccc(Cl)c1Cl	KCNQ2 inh -6
Cc1noc(C)c1CSCC(=O)N(C)CC(=O)Nc1ccc(Cl)cc1	none
Cn1nc(C(F)(F)F)c(-c2ccc(F)cc2)c1NC(=O)c1cccnc1	none (no result: KCNQ2 pot)
COc1ccc(C(=O)Nc2ccccc2)cc1NC(=O)c1cccs1	none (no result: KCNQ2 pot)
COc1cc(CNc2ccc(N3CCN(C(C)=O)CC3)cc2)ccc1OCc1ccccc1	none (no result: KCNQ2 pot)
O=C1N=C(N2CCOCC2)S/C1=C\c1cccs1	KCNQ2 pot 8.8
COc1ccccc1NC(=O)CN(Cc1ccco1)C(=O)c1cc2ccccc2o1	KCNQ2 inh -7.6
CC1=NN(C(=O)CSCc2ccccc2)C(O)(c2ccc(Cl)cc2)C1 (stereo not drawn)	none (no result: KCNQ2 pot)
COc1cc(CCCN2CCNC[C@@H]2Cc2ccc(O)cc2)cc(OC)c1OC	none
Nc1nonc1-n1nnc(C(=O)N/N=C/c2cccc(Cl)c2)c1-c1cccs1	none
CC(C)CN1CCC(Oc2cccc(C(=O)NCCc3ccccc3)c2)CC1	none (no result: KCNQ2 pot)
Cc1ccc2c(c1C)OC(=O)CC2c1ccccc1 (stereo not drawn)	none (no result: KCNQ2 pot)
CC(C)=CCN1CCN(Cc2cccn2-c2ncccn2)CC1CCO (stereo not drawn)	none
COC(=O)c1cccc(NC(=O)CSc2nnc(C)o2)c1	none (no result: KCNQ2 pot)
CCOc1ccccc1/C=C(\C#N)C(=O)NC1CC1	none (no result: KCNQ2 pot)
Cc1nc(C/C(=N\N)c2ccc(O)cc2O)cs1	none (no result: KCNQ2 pot)
